# High-throughput results from PubChem BioAssay.
# IL-1B inflam inh – qHTS for Inhibitors of Inflammasome Signaling: IL-1-beta AlphaLISA Primary Screen | THP-1 LPS/ATP IL-1B secretion, AlphaLISA, 16 h; hits give low values | AID 743279, 2014 | 360,000 compounds, 4.7% hits | activity change, % at 57.5 µM; in the data active = activity change below about -50%; inconclusive = mostly about -30% to -49%
#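 Secreted IL-1B measured by AlphaLISA bead assay after 16 h compound exposure of THP-1 cells; compounds (final up to 57.5 uM) added 1 h before LPS (250 ng/mL) and ATP (1.25 mM) stimulation; lower signal means less secretion.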
# SW480 rereplic – A quantitative high throughput screen for small molecules that induce DNA re-replication in SW480 colon adenocarcinoma cells; SW480 DNA re-replication, Hoechst DNA content imaging, 48 h; Potency, µM (series often up to 46.1 µM), actives largely listed as activators; 340,000 compounds, 1.8% hits; AID 624297, 2012; also: nearly all actives have a fitted effect of over 55% in size
#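 Image-based read-out: total Hoechst fluorescence of nuclei (405 nm excitation, 500-530 nm emission), with hits raising the fraction of high-intensity nuclei. SW480 colon cells incubated 48 hr with compounds at 37 C.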
# TDP1 cell noCPT – qHTS for Inhibitors of human tyrosyl-DNA phosphodiesterase 1 (TDP1): qHTS in cells in absence of CPT; Potency, µM (doses to about 46.2 µM), usual class: inhibitors; 420,000 compounds, 15% hits; DT40 Tdp1-/- hTDP1 cells, no CPT, ATP luminescence, 48 h; also: nearly all actives have a fitted effect of over 55% in size
#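 Cells were dispensed at 400 per well, compounds added by pin tool, plates incubated ≥48 hr at 37 °C, then CellTiter-Glo added for 30 min at room temperature before luminescence reading. Line: DT40 Tdp1-/- complemented with hTDP1; camptothecin omitted.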
# MCF10A rerep – A quantitative high throughput screen for small molecules that induce DNA re-replication in MCF 10a normal breast cells; MCF 10A DNA re-replication, Hoechst nuclear intensity, 48 h; Potency, µM (series often up to 46.1 µM), actives largely listed as activators; 350,000 compounds, 2.9% hits; also: nearly all actives have a fitted effect of over 50% in size
# TDP1 cell CPT – qHTS for Inhibitors of human tyrosyl-DNA phosphodiesterase 1 (TDP1): qHTS in cells in presence of CPT; chicken DT40 Tdp1-/-;hTDP1 cells + 20 nM CPT, ATP luminescence, 48 h; Potency, µM (top dose mostly 46.2 µM), most hits filed as inhibitors; 420,000 compounds, 12% hits; AID 686979, 2013; also: nearly all actives have a fitted effect of over 55% in size
#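 Chicken DT40 Tdp1-/- cells complemented with human TDP1, 400 cells/well, exposed to compounds plus 20 nM camptothecin for at least 48 h at 37 C; viability read as ATP content by CellTiter-Glo luminescence.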
# Chronic BCR inh – qHTS Assay to Find Inhibitors of Chronic Active B-Cell Receptor Signaling; Potency, µM (series often up to 46.1 µM), hits mostly inhibitors; 340,000 compounds, 0.05% hits; ABC-DLBCL IkBa-CBG/CBR reporter, luminescence ratio, 4 h; AID 493014, 2011; active = well fitted inhibition curve with a large enough effect in the signal ratio, with a control signal flat, not every such curve was filed as active; inconclusive = small, poorly fitted or top-dose-only effect, or effect the other way, or a change in a side signal; the % refers to the signal ratio
#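 Compounds up to 46 uM were incubated four hours with TMD8 cells whose green CBG68 luciferase is fused to IkappaBalpha; red CBR luminescence normalised the signal, and concentration-effect curves were fitted to fusion, red and ratio data.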
# Hits are given with their value; i = inactive; ? = inconclusive; nt = not tested or not shown; [ ] = remark or other dose. Shown are actives, neighbours in structure and some others; about 19% of the full set was active somewhere. Unless noted, calls follow the shape of the dose curve; as a rule, active = well fitted curve in the direction sought with a large enough effect; inconclusive = small, poorly fitted or top-dose-only effect, or another doubt; inactive = no such curve, though single readings can be large; an effect the other way counts as inactive or inconclusive.
SMILES,IL-1B inflam inh,SW480 rereplic,TDP1 cell noCPT,MCF10A rerep,TDP1 cell CPT,Chronic BCR inh
CC(OC(=O)CCCC(=O)Nc1ccc(F)cc1)C(=O)c1ccccc1 (configuration not stated),i,i,i,i,i,i
CC(C)(C)C(=O)Nc1ccc(C(=O)COC(=O)C2=COCCO2)cc1,i,i,i,i,i,i
COc1ccc(C(=O)OCC(=O)NC(=O)NC2CCCC2)c(O)c1,i,i,i,i,i,i
NC(=O)c1c(NC(=O)c2cccnc2)sc2c1CCCC2,i,i,i,i,i,?
COc1c(C)cc(C(O)c2ncc(-c3ccccc3Cl)[nH]2)cc1C (configuration not stated),i,nt,?,nt,i,nt
CC(C)(C)c1ccc(S(=O)(=O)NCC(=O)N2CCCC2)cc1,i,5.8µM,i,i,i,i
CCOC(=O)C1=CCC(c2cccn2C(=O)OC(C)(C)C)N(S(=O)(=O)c2ccc(C)cc2)C1 (configuration not stated),i,nt,?,nt,?,nt
Cc1onc(-c2ccccc2)c1C(O)c1ccc(F)cc1 (configuration not stated),i,i,i,i,i,i
Cc1ccccc1NC(=O)CSc1nc2cc3c(cc2cc1C)CCC3,i,6.51µM,3.66µM,?,4.61µM,i
CN(C)CCCNc1cc(N2CCN(C3CCCCC3)CC2)c2noc3c2c1C(=O)c1ccccc1-3,nt,nt,20.6µM,nt,23.1µM,nt
COc1ccc2nc(N(Cc3cccnc3)C(=O)Cc3ccccc3)sc2c1,nt,nt,i,nt,i,?
CCOC(=O)C1CCN(C(=O)c2c(C)oc3c2C(=O)c2ccccc2C3=O)CC1,-76,12µM,7.3µM,?,5.2µM,i
COC1=CC(=O)C(OC)=C(OC)C1=O,-102,i,1.2µM,?,0.73µM,nt
COc1ccc(/C=C2\CCC(C3CCCC3)C2=O)cc1 (configuration not stated),i,i,i,i,i,i
Cc1sc(N)nc1-c1ccccc1,i,i,i,i,i,i
C/C(=N\NC(=O)CNc1ccccc1)c1ccccc1,i,i,i,i,i,i
CCCCCN1CC(=O)N2C(C)c3[nH]c4ccccc4c3C[C@H]2C1=O (some centres not stated),i,i,?,i,i,i
O=C(NC1CCCCCC1)c1c(F)c(F)c(F)c(F)c1F,-91,i,i,?,i,i
CCN(CC)C(=O)c1cccc(-c2csc(C(C)(O)c3ccncc3)n2)c1 (configuration not stated),i,nt,21µM,nt,18µM,nt
CN(C)S(=O)(=O)c1ccc(C(=O)NCC(=O)N/N=C/c2ccco2)cc1,i,i,i,i,i,i
